# LmPK inh: inhibitors of Leishmania mexicana pyruvate kinase | Potency, µM (top dose mostly 57.5 µM), inactives show at the top dose activity change, negative = inhibition, most hits filed as inhibitors | AID 1721 | purified LmPK, Kinase-Glo ATP luminescence, 1 h | Q27686 | 290,000 tested, 0.37% active; also: potency is read from the fitted curve at half-maximal effect; % is scaled to controls: 0 for no effect and ±100 for the full control effect
#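 0.1 nM LmPK, 0.5 mM PEP, 0.1 mM ADP; 50 mM imidazole pH 7.2, 7 mM MgCl2, 50 mM KCl; 1 h RT. Kinase-Glo luminescence readout, normalized to no-enzyme (full inhibition) and uninhibited wells.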
# RE007 growth inh: less growth of the S. pombe RE007 Vpr strain; AID 651644; 360,000 tested, 0.21% active; S. pombe RE007 Vpr strain, BacTiter-Glo ATP luminescence, 24 h; Potency, µM (doses to about 92.2 µM), inactives show top-dose activity change, negative = less growth, actives largely listed as inhibitors; active = well fitted falling curve with a large enough effect; inconclusive = small, poorly fitted or top-dose-only effect; inactive = no such curve, though single readings can be large or run the other way; also: potency is read from the fitted curve at half-maximal effect; % is scaled to controls: 0 for no effect and ±100 for the full control effect; nearly all actives have a fitted effect of over 50% in size
#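 Fission yeast RE007 carrying one integrated HIV-1 vpr copy, seeded at OD 0.01 in PMG+AL medium with 23 nL pinned compound. Grown 24 h at 30 degrees; viability read by BacTiter-Glo luminescence after 5 min.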
# CHX counter: affects cycloheximide protein synthesis inhibition readout, counter-screen; cell reporter, cycloheximide protein synthesis inhibition counterscreen; max response, %; 300,000 tested, 12% active; AID 2314; in the data active = max response mostly above about 13%, no sharp cut-off; inactive = mostly below about 14%; also: read at 38.3 µM for the half of the compounds with a filed dose; 0% is about no effect
# Tb PYK inh: inhibitors of Trypanosoma brucei pyruvate kinase. AID 624173. 410,000 tested, 0.12% active. Potency, µM (doses to about 76.8 µM), for the others: at the top dose activity, negative = inhibition, usual class: inhibitors. Q57TT1. TbPYK enzyme, Kinase-Glo Plus ATP luminescence, 45 min; also: potency is read from the fitted curve at half-maximal effect; % is scaled to controls: 0 for no effect and ±100 for the full control effect; nearly all actives have a fitted effect of over 50% in size
#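 Screened from lowest to highest concentration, compounds were pinned into TbPYK/substrate mixtures, and ADP (130 uM final) was added. Plates sat at room temperature for 45 min prior to Kinase-Glo Plus detection by luminescence.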
# FBPA Giardia inh: Giardia lamblia aldolase inhibition; 290,000 tested, 0.71% active; purified Giardia FBPA; Potency, µM (titrated, usually from 59.6 µM), inactives show at the highest dose activity, negative = inhibition, actives largely listed as inhibitors; A8B2U2; also: potency is read from the fitted curve at half-maximal effect; % is scaled to controls: 0 for no effect and ±100 for the full control effect; nearly all actives have a fitted effect of over 55% in size
# Target sequence (A8B2U2 whole entry, looked up): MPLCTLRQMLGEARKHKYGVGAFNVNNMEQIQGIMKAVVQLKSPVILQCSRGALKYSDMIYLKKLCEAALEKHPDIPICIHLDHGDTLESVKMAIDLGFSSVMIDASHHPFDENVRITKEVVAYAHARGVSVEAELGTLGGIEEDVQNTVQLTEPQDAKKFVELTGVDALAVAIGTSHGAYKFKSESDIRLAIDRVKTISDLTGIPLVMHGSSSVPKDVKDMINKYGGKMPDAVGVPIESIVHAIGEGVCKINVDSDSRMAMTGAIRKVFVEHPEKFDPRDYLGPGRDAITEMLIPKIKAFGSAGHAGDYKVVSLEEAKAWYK
#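 Giardia FBPA (40 nM reagent) was preincubated 10 min at RT with compound (up to 57.5 uM final), then substrate plus GAPDH/TPI/NAD/arsenate coupling system with diaphorase/resazurin was added; resorufin fluorescence (525/598 nm) was read after 20 min.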
# Shiga inhibitor: inhibitors of Shiga toxin in Vero cells; 290,000 tested, 9.2% active; AID 2315; Vero cells, Shiga toxin protein synthesis inhibition reporter; inhibition, % at 38.7 µM; in the data active = inhibition mostly above about 28%, no sharp cut-off; inactive = mostly below about 43%; also: 0% is about no effect
# Active calls of the source: *; i = inactive; ? = inconclusive; . = no result shown; + = active, no number; [ ] = dose if it differs, or a comment. This is one part of a sample in which hits are shown more often than they occur. Unless noted, calls follow the shape of the dose curve; as a rule, active = well fitted curve in the direction sought with a large enough effect; inconclusive = small, poorly fitted or top-dose-only effect, or another doubt; inactive = no such curve, though single readings can be large; an effect the other way counts as inactive or inconclusive.
SMILES,LmPK inh,RE007 growth inh,CHX counter,Tb PYK inh,FBPA Giardia inh,Shiga inhibitor
O=C(NC(=O)c1ccc(Cl)cc1)OC1CCCCC1,-1.1%,46.6%,48.4*,-2.5%,-1.4%,63.1*
CN1CCN(C(c2ccc(F)cc2)c2sc3nc(-c4ccco4)nn3c2O)CC1 (centres undefined),.,.,.,5.8%,.,.
CCOC(=O)c1cnc2c(-c3ccc(F)cc3)cnn2c1C(F)(F)F,0.6%,-8.0%,17.4*,1.1%,0.3%,27.5*
CC(C)COc1ccc(C(=O)Nc2cccc(-c3nc4ccccc4[nH]3)c2)cc1,.,.,.,-3.7%,.,.
COc1ccc(-c2noc(CCC(=O)NCCc3ccccc3)n2)cc1,0.3%,1.2%,24.8*,-0.3%,-6.3%,44.5
CC(C)c1ccc(/C=C/C(=O)CCC(=O)O)cc1,-4.3%,-11.0%,42.5*,-19.9%,15.6%,56.6
Cc1cc(C)c2nc(N3CCCC(C(=O)NCCN4CCOCC4)C3)sc2c1 (centres undefined),-0.5%,-10.3%,36.2*,-6.5%,0.9%,45.7*
O=S1(=O)CCC(NC(=S)Nc2ccccc2)C1 (centres undefined),0.6%,25.2%,-1.6,0.6%,3.7%,-6.4
CNC(=O)c1c(NC(=O)c2ccc3ncsc3c2)sc(C)c1C,.,-13.5%,.,-1.2%,.,.
CCC(=O)N1CCc2cc(CNS(=O)(=O)c3ccc(CC(C)C)cc3)ccc21,.,.,.,2.2%,.,.
CN1C(=O)C(=Cc2ccc(OCCN(C)c3ccccn3)cc2)C(=O)N(C)C1=O,-4.8%,0.8%,21.4*,-8.5%,-0.5%,37.1
N#Cc1c(N)nc2c(c1-c1ccccc1)CCC2,-2.0%,35.3%,19.9,-14.2%,-6.0%,28.6
C/C(=N\Nc1cc(-c2ccccc2)nc(-c2ccc(Br)cc2)n1)c1cccc(N)c1,.,-16.7%,.,1.5%,.,.
C/C(=N/N=C(/C)c1cccs1)c1cccs1,1.2%,-23.8%,31.1*,-3.5%,-0.1%,72.5*
CCC(C)c1ccc(NC(=O)C/C(C)=N/NC(=O)c2cnccn2)cc1 (centres undefined),-0.3%,26.9%,24.3*,-1.5%,-16.8%,48.1*
Cc1ccc2nc(-c3ccc(NC(=O)Cc4ccccc4)cc3)sc2c1,.,.,.,-5.1%,.,.
O=c1cccc2n1Cc1cc3ccccc3nc1-2,-28.5%,-5.9%,39.2*,-5.5%,0.3%,38.2*
Cc1cc2c(s1)c1cnn(Cc3ccccc3F)c(=O)c1n2C(C)C,.,.,16.2,.,.,-5.8
COc1ccc(NC(=O)C/C(C)=N/NC(=O)C(=O)NC2CCCCC2)c(OC)c1,0.0%,-5.1%,-4.2,2.3%,-13.9%,13.2
OCC1O[C@@H](O[C@@H]2C(CO)OC(O)C(O)C2O)C(O)C(O)C1O (some centres undefined),.,.,.,0.0%,.,.
CCn1cnc2sc(-c3ccccc3)cc2c1=O,-10.9%,-16.4%,29.4*,-11.5%,3.5%,112.0*
CCOC(=O)CSc1nnc(NC(=O)c2ccco2)s1,-2.0%,-6.5%,-3.8,0.0%,10.4%,-2.1
CCN(c1cccc(C)c1)C(C(=O)Nc1ccc(OC)cc1)c1cc2c(cc1[N+](=O)[O-])OCO2 (centres undefined),-2.4%,-5.7%,11.1*,1.7%,-28.2%,22.3
O=c1[nH]c2nc(Br)[nH]c(=O)c2[nH]1,.,17.4%,.,-25.4%,.,.
Cc1ccc(NC(=S)NC2CCSc3ccccc32)cc1 (centres undefined),0.6%,9.1%,9.9,0.0%,2.7%,18.1
SMILES,LmPK inh,RE007 growth inh,CHX counter,Tb PYK inh,FBPA Giardia inh,Shiga inhibitor
COc1cccc(-c2cncnc2Nc2ccccc2)c1,.,.,.,.,-8.0%,.
O=C(Nc1ccc(Br)cc1)c1cccc(C(=O)Nc2ccc(Br)cc2)c1,.,.,.,-1.5%,.,.
COc1ccc(NC(=O)Cn2c(=O)n(CCCC(=O)NCCc3ccc(C)cc3)c(=O)c3ccccc32)cc1Cl,.,.,.,1.5%,.,.
O=C(Nc1ccc(N2CCCC2)c(Cl)c1)c1ccc([N+](=O)[O-])o1,-16.3%,-6.4%,89.9*,-2.6%,?,+
O=c1oc2ccc3ccccc3c2cc1-c1nnc(-c2cccs2)o1,0.5%,-18.5%,25.3*,4.3%,6.8%,-3.7
COc1ccc(C2Cc3ccccc3C(=O)O2)cc1 (centres undefined),3.0%,-4.2%,19.3,-1.8%,0.2%,+
C[N+](C)(C)CCCNC(=O)c1ccc(/C=N/O)nc1,1.0%,17.5%,10.3,-19.1%,?,-4.6
CC1CCc2sc(C(=O)N/N=C/c3ccc(O)cc3)cc2C1 (centres undefined),6.7%,5.6%,44.6*,0.8%,-2.4%,53.9*
CC1CCCN(CCOCCOc2ccc(Br)cc2Cl)C1 (centres undefined),-3.1%,-11.1%,-2.0,0.5%,-18.9%,-10.6
O=c1c2ccccc2nc(SCc2ccccc2)n1Cc1ccco1,2.1%,5.8%,35.8*,-0.3%,5.0%,110.0
c1ccc2oc(-c3ccn[nH]3)cc2c1,-2.0%,-6.1%,39.2*,-5.7%,-6.7%,90.2*
CCN1C(=O)N(S(=O)(=O)C(F)(F)F)[C@@H](c2ccccc2)C(C(=O)OC)=C1C,-0.4%[11.5 µM],-21.0%,0.3,-0.4%,5.3%[12.9 µM],11.8
O=S(=O)(Nc1ccccc1)c1cccc2nsnc12,-0.7%,-26.4%,-0.6,-3.0%,2.6%,11.5
CC1=C(C(=O)Nc2ccccc2)C(c2cccnc2)n2nc(SCc3ccccc3F)nc2N1 (centres undefined),.,.,.,-1.2%,.,.
O=C(NCC1OCCc2ccccc21)c1ccco1 (centres undefined),5.3%,-1.2%,19.5*,-9.0%,-22.0%,34.2*
Cc1cc(C(=O)CSc2nn3c(=O)c(C(C)(C)C)nnc3s2)c(C)n1C,3.5%,-1.3%,-1.2,-3.5%,-11.5%,-6.3
O=C(N/N=C/c1cccc(Oc2ccccc2)c1)c1ccccc1F,6.2%,.,72.9*,.,-2.6%,+
Cc1nn(-c2ccccc2)cc1/C=N/O,4.9%,-11.1%,-1.9,-0.1%,0.6%,28.0
Cc1ccc(NC(=O)CSc2nc3nccnc3c(=O)n2CCc2c[nH]c3ccccc23)cc1,.,.,.,4.9%,.,.
COc1ccc(N2CC(C(=O)N(C)CC(=O)Nc3ccc(Cl)c(C(F)(F)F)c3)CC2=O)c(OC)c1 (centres undefined),.,18.1%,.,1.4%,.,.
CC(=O)c1ccc(OCc2ncc(C(F)(F)F)cc2Cl)cc1,-2.3%,6.2%,35.9*,-3.9%,-0.6%,75.6*
N#C/C(=C1/CCCCCN1)c1nc2ccccc2[nH]1,3.7%,-1.1%,122.5*,2.8%,-3.5%,43.5*
Cc1ccc(OCC(=O)Nc2cc(C)on2)c([N+](=O)[O-])n1,2.8%,6.4%,35.2*,-5.4%,0.0%,104.6*
COc1cc(C(=O)Nc2ccccc2-c2nc(-c3ccccc3)no2)cc(OC)c1OC,.,.,-3.6,4.8%,.,20.3
